FBPA coupling cs: coupling enzyme interference in Giardia aldolase counter-screen | coupling enzyme system counterscreen, AmpLite Red fluorescence | activity change, negative = inhibition, % at 58.2 µM, hits read low | hit rate 0.67% among 290,000; in the data active = activity change below about -30%
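Counterscreen lacking aldolase: glyceraldehyde-3-phosphate coupling-enzyme reagent preincubated 10 min at RT with compound (at 57.5 uM final), then substrate/coupling system with AmpLite Red added; fluorescence read at 525/598 nm after 20 min RT.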
Tau fluor counter: counter-screen for tau fibril formation inhibitors | Potency, µM (titrated, usually from 57.7 µM), for the others: top-dose activity change, negative = decrease | hit rate 0.93% among 280,000 | tau K18 P301L Alexa594 fluorescence, heparin fibrillization; also: potency is read from the fitted curve at half-maximal effect; nearly all actives have a fitted effect of over 55% in size
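Human K18 P301L tau (15 uM unlabeled plus 0.24 uM Alexa 594-labeled, final) in 100 mM sodium acetate pH 7 was mixed with compound and 20 uM heparin and incubated 6 hr at 37 C.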
Sfp inh: Sfp phosphopantetheinyl transferase inhibition | Biochemical Sfp PPTase activity, qHTS | AID 1490 | Potency, µM, without a hit: largest response in the series, negative = inhibition, hits mostly inhibitors | Q9F4F7 | hit rate 3.5% among 310,000;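 also: the enzyme is Sfp with the accession as filed and its product quenches rhodamine fluorescence; potency is read from the fitted curve at half-maximal effect; 0% = enzyme reaction without inhibitor and -100% = no enzyme wells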
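With Hepes-Na pH 7.6 buffer containing 10 mM MgCl2, Sfp (15 nM) modified BHQ-2-YbbR (12.5 uM) using rhodamine-CoA (5 uM). Two reads 30 minutes apart at 525/598 nm yielded each well's rate.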
KDM4E inh: blocks human JMJD2E demethylase activity; JMJD2E catalytic domain, FDH-coupled NADH fluorescence (FDH is formaldehyde dehydrogenase); Potency, µM (doses to about 57.1 µM), without a hit: top-dose activity change, negative = inhibition, usual class: inhibitors; B2RXH2; hit rate 1.6% among 230,000; active = well fitted inhibition curve with a large enough effect, not every such curve was filed as active; inconclusive = small, poorly fitted or top-dose-only effect, or another doubt; inactive = no such curve, though single readings can be large or run the other way;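 also: potency is read from the fitted curve at half-maximal effect; 0% = wells with enzyme and -100% = buffer wells without enzyme; nearly all actives have a fitted effect of over 50% in size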
Target sequence (B2RXH2 1-337 limits assumed): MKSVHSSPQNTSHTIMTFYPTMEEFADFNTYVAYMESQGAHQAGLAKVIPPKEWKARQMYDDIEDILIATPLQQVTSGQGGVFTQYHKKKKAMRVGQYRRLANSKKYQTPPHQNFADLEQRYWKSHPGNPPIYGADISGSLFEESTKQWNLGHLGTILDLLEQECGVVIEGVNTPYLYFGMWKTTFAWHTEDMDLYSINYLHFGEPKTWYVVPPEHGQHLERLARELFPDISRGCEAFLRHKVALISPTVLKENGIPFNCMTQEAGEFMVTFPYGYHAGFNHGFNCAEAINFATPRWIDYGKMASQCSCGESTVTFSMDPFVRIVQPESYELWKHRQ
Tau ThT inhib: tau fibrillization inhibition (ThT binding) | P10636 | recombinant tau K18 P301L (four-repeat tau fragment), heparin-induced fibrillization, ThT fluorescence | Potency, µM (series often up to 57.4 µM), for the others: at the top dose activity, negative = inhibition, actives largely listed as inhibitors | hit rate 2.1% among 270,000 | AID 1460; also: potency is read from the fitted curve at half-maximal effect; nearly all actives have a fitted effect of over 55% in size
Target sequence (P10636 561-689 P618L limits assumed): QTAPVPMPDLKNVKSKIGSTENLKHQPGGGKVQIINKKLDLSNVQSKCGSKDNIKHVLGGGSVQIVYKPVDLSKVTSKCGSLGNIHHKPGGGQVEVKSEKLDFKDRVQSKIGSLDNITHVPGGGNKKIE
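Recombinant human tau K18 fragment […] carrying P301L, 15 uM unlabeled plus 0.24 uM Alexa 594-labeled, was fibrillized with 20 uM heparin in 100 mM sodium acetate pH 7 for 6 hr at 37 C; 30 uM ThT fluorescence read after 1 hr.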
Tau FP inhib: inhibitors of human tau fibril formation; P10636; K18 P301L tau heparin fibrillization, Alexa594 FP, 6 h; Potency, µM (highest dose often 57.7 µM), for the others: at the top dose activity, negative = inhibition, actives largely listed as inhibitors; hit rate 0.39% among 280,000; also: potency is read from the fitted curve at half-maximal effect; nearly all actives have a fitted effect of over 55% in size
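Human K18 P301L fragment (15 uM unlabeled plus 0.24 uM Alexa 594-labeled) in 100 mM sodium acetate pH 7 with compound, aggregation induced by 20 uM heparin for 6 hr at 37 C. ThT (30 uM) added for 1 hr, then Alexa 594 FP read.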
* marks the source's active call; other numbers are inactive results; ? = inconclusive; / = not tested or not shown; ! = not confirmed by another sample; [ ] = remark or other dose. Hits are enriched below; roughly 5.3% of the tested compounds scored in any of these assays. Unless noted, calls follow the shape of the dose curve; as a rule, active = well fitted curve in the direction sought with a large enough effect; inconclusive = small, poorly fitted or top-dose-only effect, or another doubt; inactive = no such curve, though single readings can be large; an effect the other way counts as inactive or inconclusive. Unless noted, % is scaled to controls: 0 for no effect and ±100 for the full control effect.

SMILES	FBPA coupling cs	Tau fluor counter	Sfp inh	KDM4E inh	Tau ThT inhib	Tau FP inhib
CC(C)[C@]1(NC(=O)[C@@H]2C=C3c4cccc5[nH]cc(c45)C[C@H]3N(C)C2)O[C@@]2(O)C3CCCN3C(=O)[C@H](Cc3ccccc3)N2C1=O (stereo not given in full)	-31.8*	-29.2%	-13.0%	?	?	-12.2%
CC1=NN(c2ccccc2)C(=O)C1/C=C1/C(=O)NC(=O)N(c2cccc(C)c2)C1=O (stereo not given)	9.3	-19.6%	-12.6%	-0.6%	?	-2.2%
O=C(NC1(C(F)(F)F)Oc2ccccc2O1)N1CCC2(CC1)OCCO2	0.5	-7.9%	-1.0%	14.1µM*	?	7.5%
CC(CCC(=O)O)C1CCC2C3C(=O)CC4CC(=O)CC[C@@]4(C)C3CC(=O)[C@]12C (stereo not given in full)	0.1	-1.4%	7.6%	1.8%	-1.2%	6.1%
CC(=O)n1cc(C=C2C(=O)NC(=O)NC2=O)c2ccccc21	0.3	/	22.4µM*	/	/	/
N#CC(C#N)=NNc1ccc(S(=O)(=O)N2CCCC2)cc1	17.9	-28.0%	-5.2%	-3.9%	17.8µM*	15.1%
Cc1cccc(Oc2nc3c(C)cccn3c(=O)c2/C=C(\C#N)c2nc3ccccc3s2)c1	/	-9.2%	/	/	?	-11.0%
Cc1cccn2c(=O)c(/C=C(\C#N)c3nc4ccccc4s3)c(Oc3ccc(F)cc3)nc12	/	-7.3%	/	/	?	?
COc1cccc(N=Nc2c(O)[nH]c(=S)[nH]c2=O)c1	1.5	-19.7%	-19.0%	-5.6%	7.08µM*	-5.1%
COc1cc2c(cc1OC)-c1c(OC)c(OC)c(OC)c3ccnc(c13)C2=O	-27.9	-26.2%	15.2%	-6.9%	10µM*	-2.1%
CC(C)[C@@]1(NC(=O)[C@@H]2C[C@H]3c4cccc5[nH]cc(c45)C[C@@H]3N(C)C2)O[C@]2(O)[C@H]3CCCN3C(=O)[C@H](Cc3ccccc3)N2C1=O	-0.4	/	-10.4%	3.7%[25.5 µM]	/	/
C=CCN1C(=O)NC(=O)/C(=C/c2ccoc2)C1=O	1.8	-14.6%	-28.7%	-2.5%	?	?
CNC(=O)Oc1ccc(-c2cn3cc(Cl)ccc3n2)cc1	-12.7	-8.8%	5.2%	?	1.1%	-3.1%
COc1ccc(-c2nc(CSCC(=O)N3CCN(c4ccc(F)cc4)CC3)c(C)o2)cc1	/	-17.3%	/	/	?	6.2%
CCCCC/C=C\C/C=C\CCCCCCCCCC(=O)NCCc1ccc(O)c(O)c1	1.4	-6.4%	13.6%	-2.8%	-0.9%	-2.2%
COc1ccccc1-c1n[nH]c(=S)n1Cc1ccco1	2.3	-3.5%	20µM*	-12.7%	-7.2%	-0.2%
O=C(O[C@@H]1Cc2c(O)cc(O)cc2O[C@@H]1c1cc(O)c(O)c(O)c1)c1cc(O)c(O)c(O)c1	-6.3	14.1µM*[quencher]	11.2µM*	8.91µM*	12.6µM*	?
O=C(O)[C@@H]1Cc2[nH]cnc2C(c2cccnc2)N1 (stereo not given in full)	-0.4	-7.6%	?	?	-12.4%	-3.8%
CC1C(=O)OC2C1CC[C@@]1(C)C=CC(=O)[C@@]3(C)O[C@@]213 (stereo not given in full)	4.2	-4.6%	5.7%	4.2%	-8.3%	-3.2%
CCc1ccc2c(CN3CC=C(c4ccccc4)CC3)cc(=O)oc2c1	8.6	-9.5%	0.4%	14.1µM*	?	-16.5%
C[C@H](NC(=O)[C@@H](N)Cc1ccc(O)cc1)C(=O)N[C@@H](Cc1ccccc1)C(=O)N[C@@H](Cc1ccccc1)C(N)=O	/	3.7%	-7.7%	/	5.8%	-4.5%
O=[N+]([O-])c1cccc(CN2CCN(Cc3ccc(Br)cc3)CC2)c1	1.3	-9.7%	?	25.1µM*	-14.1%	6.9%
COC(=O)c1ccccc1N=Cc1c(O)[nH]c(=S)[nH]c1=O	2.9	5.2%	-23.8%	?	-13.9%	-3.0%
c1ccc2c(c1)[nH]c1cnccc12	-2.6	-10.6%	-13.6%	?	4.0%	2.1%
COc1cc(CN2CCc3nc(N4CCN(c5ccccn5)CC4)ncc3C2)cc(OC)c1OC	/	-3.6%	/	/	?	-0.3%
SMILES	FBPA coupling cs	Tau fluor counter	Sfp inh	KDM4E inh	Tau ThT inhib	Tau FP inhib
COc1ccc(N=C(C)c2c(O)[nH]c(=O)[nH]c2=O)cc1	0.3	/	9.9%	/	/	/
Cc1cc(C)cc(NC(=O)Cn2cc(C(=O)c3cccs3)c3ccccc32)c1	/	?	/	/	2.1%	?
O=[N+]([O-])c1ccc(Sc2nc3ccccc3o2)c([N+](=O)[O-])c1	-8.2	8.91µM*[quencher]	-17.3%	-3.0%	14.1µM*	?
O=C(CCC(=O)N1CCOc2ccc(Cl)cc21)N1CCC2(CC1)OCCO2	/	/	-3.0%	/	/	/
Cc1cc(C=C2C(=O)NC(=O)NC2=O)c(C)n1-c1ccc2c(c1)OCO2	-2.1	-29.1%	-6.6%	-14.1%	?	?
Cc1ccc2c(CN3CC=C(c4ccccc4)CC3)cc(=O)oc2c1C	-1.8	-9.2%	-5.3%	25.1µM*	?	-14.6%
CC(C)C[C@H]1C(=O)N2CCC[C@@H]2[C@@]2(O)O[C@](NC(=O)[C@@H]3C=C4c5cccc6[nH]cc(c56)C[C@@H]4N(C)C3)(C(C)C)C(=O)N12	-25.9	/	-17.1%	?	/	/
Fc1ccc(C(OCCN2CCCC2)c2ccc(Br)cc2)cc1 (stereo not given)	1.7	-11.7%	39.8µM*	-17.1%	-8.6%	1.9%
COc1ccc(CN2C(=O)NC(=O)/C(=C/c3ccoc3)C2=O)cc1	-0.3	9.3%	?	-20.1%	-2.3%	4.6%
COP(=S)(OC)Oc1ccc([N+](=O)[O-])cc1	3.1	5.3%	-3.2%	-7.1%	-14.3%	16.8%
Cc1ccc(N=Nc2cc(C)ccc2N)cc1	-2.3	17.8µM*[quencher]	-7.8%	2.8%	11.2µM*	18.4%
O=C(NC1(C(F)(F)F)Oc2ccc(Cl)cc2O1)N1CCC2(CC1)OCCO2 (stereo not given)	-16.2	-20.5%	79.4µM*	15.8µM*	?	-5.9%
COc1cc(CC2(CCc3ccncc3)C(=O)NC(=O)NC2=O)cc(OC)c1OC	1.5	-6.5%	8.0%	-5.0%	-9.0%	-17.5%
CCC(/C=C/C(C)C1CCC2C3CC=C4CC(O)CC[C@@]4(C)C3CC[C@@]12C)C(C)C (stereo not given in full)	0.9	-3.1%	30.5%	-2.6%	-5.4%	0.1%
CN1CCc2nc3sc(C#N)c(N)c3c(-c3cccs3)c2C1	-0.9	?	50.1µM*	-14.5%	28.2µM*	?
Cc1c2ccncc2c(C)c2c1[nH]c1ccccc12	-30.3*!	?	22.4µM*	12.6µM*	11.2µM*	5.2%
CN(C)[C@H]1C(=O)C(C(N)=O)=C(O)[C@]2(O)C(=O)C3=C(O)c4c(O)cccc4[C@@](C)(O)[C@H]3C[C@@H]12	-10.0	/	-11.6%	11.2µM*	/	/
NS(=O)(=O)c1ccc(N=Nc2c(O)[nH]c(=S)[nH]c2=O)cc1	-2.7	-13.2%	-7.6%	-7.1%	5.62µM*	-4.2%

Assay outcomes as filed in PubChem BioAssay.
